# Assay results as given in PubChem BioAssay (NCI).
# About 83,000 compounds went through this panel and 20% of them were active in at least one assay; those are over-represented in the sample as a whole.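 Each cell line was grown in a 96-well plate and treated with one concentration of compound for 48 hours. Values below 10 were considered active.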 Values without a mark were called inactive. Active and inactive are the calls of the source.
# Columns and labels:
# Assay in all cases: NCI-60 one-dose screen, 48 h (100 = growth as untreated, 0 = no growth, -100 = all killed)
# Conditions in all cases: 10 µM unless noted
# NCI-H23 lung = system: NCI-H23 lung
# NCI-H226 lung = system: NCI-H226 lung
# NCI-H322M lung = system: NCI-H322M lung
# HOP-62 NSCLC = system: HOP-62 NSCLC
# NCI-H460 lung = system: NCI-H460 lung
# HOP-92 NSCLC = system: HOP-92 NSCLC
# NCI-H522 lung = system: NCI-H522 lung
# A549/ATCC NSCLC = system: A549/ATCC NSCLC
# 786-0 renal = system: 786-0 renal
# COLO 205 colon = system: COLO 205 colon
SMILES,growth (NCI-H23 lung),growth (NCI-H226 lung),growth (NCI-H322M lung),growth (HOP-62 NSCLC),growth (NCI-H460 lung),growth (HOP-92 NSCLC),growth (NCI-H522 lung),growth (A549/ATCC NSCLC),growth (786-0 renal),growth (COLO 205 colon)
COc1cccc(C(=O)NNc2nc(Cl)nc(N3CCN(C(c4ccccc4)c4ccccc4)CC3)n2)c1,45.3%,94.9%,88.9%,92.8%,102%,77%,-13.6% (active),101%,82%,76.6%
Oc1ccc(C(c2ccc(O)cc2)c2ccc(Br)cn2)cc1,-18.2% (active),-14% (active),-27.3% (active),77.5%,107%,-0.572% (active),42.6%,37.3%,89.7%,1.1% (active)
CCCCCCCCCCCCCCCC[N+]1(C)CCN(SN2CC[N+](C)(CCCCCCCCCCCCCCCC)CC2)CC1,52.8%,78.9%,80.3%,56.6%,29.6%,15.5%,54.8%,72%,30.3%,61%
O=C(CSc1nc2sc3c(c2c(=O)n1-c1ccc(Cl)cc1)CCCC3)Nc1nc(-c2cccc(Br)c2)cs1,56.9%,64%,87.8%,90.7%,94.7%,107%,69.8%,70.4%,91.5%,85.1%
CCOC(=O)Oc1c(OC)cc(C(=O)c2ccc(OC)c(O)c2OC)cc1OC,37.8%,54.9%,46.1%,24%,8.66% (active),48.3%,24%,25.7%,21.2%,89.6%
C=C1C(=O)O[C@H]2[C@H]1CC/C(CNC(=O)c1cccc3ccccc13)=C\CC[C@@]1(C)O[C@@H]21,70.1%,78%,90.5%,93.1%,78.6%,-11% (active),-46.7% (active),76.9%,32.2%,28.5%
CNC(=O)c1cccc(Cn2nc(C)c(NC(=O)c3ccc(COc4ccc(C(F)(F)F)cc4C)cc3)c2C)c1,47.3%,44.6%,88%,46.3%,47.7%,80%,33%,31.1%,54.8%,42.7%
CCCCCN1C=C/C(=C\C(=O)N(C)c2ccccc2Br)c2ccccc21,77.8%,89.8%,108%,95.3%,101%,94.7%,78.2%,90.9%,94.1%,105%
CCCOc1ccc(/C=N/Nc2cc(C)nc3ccc(Cl)cc23)cc1,75.9%,88.3%,62.1%,75.2%,-37.5% (active),69.2%,86.9%,36.9%,-86.4% (active),-80.7% (active)
COc1cc(CC(=O)n2ncc3ccc(N)cc32)cc(OC)c1OC,91.4%,94.9%,88.5%,94.8%,102%,99%,85.6%,98.9%,97.5%,109%
COc1cc(NC(C)CCCNC(=O)CCC(=O)NCCCNCCCCCCCCCCNCCCNC(=O)CCC(=O)NCCCC(C)Nc2cc(OC)cc3cccnc23)c2ncccc2c1 (stereo not given),63.4% [8 µM],58.6% [8 µM],32.1% [8 µM],101% [8 µM],81% [8 µM],59% [8 µM],57.1% [8 µM],63.7% [8 µM],92.5% [8 µM],26.7% [8 µM]
O=C(Nc1ccccc1C(=O)N/N=C(\c1ccccc1)c1ccccn1)c1ccc(F)cc1,28.2%,27.4%,25.9%,12.6%,6.06% (active),69.1%,22.7%,15.6%,-8.12% (active),10.6%
Cc1cnc(C(=O)Nc2nc3ccc(S(=O)(=O)Nc4ccc(C(C)(C)C)cc4)cc3[nH]2)cn1,37.4%,31.3%,41.6%,42.5%,1.67% (active),37.4%,24.4%,21.6%,22.7%,6.64% (active)
ClC1=C(Br)C(Br)(Br)C(=C(Br)Br)C1(Br)Br,104%,93.6%,99%,121%,94.7%,94%,-25% (active),94.6%,109%,57.3%
O=C(CCN1CCCC1)Nc1ccc2c(NCCCCc3ccccc3)c3ccccc3nc2c1,-57.9% (active),63.1%,-24.8% (active),-46.6% (active),-69% (active),-2.02% (active),-38.7% (active),-45.5% (active),15%,-47.1% (active)
NS(=O)(=O)c1ccc(CCN2C(=O)C3C(C2=O)C2(Cl)C(Cl)=C(Cl)C3(Cl)C2(Cl)Cl)cc1 (stereo not given),92.9%,101%,104%,104%,104%,47.6%,91%,101%,95.3%,108%
COc1cc(NC(C)CCCNC(=O)CCC(=O)NCCCNCCCCCCCCNCCCNC(=O)CCC(=O)NCCCC(C)Nc2cc(OC)cc3cccnc23)c2ncccc2c1 (stereo not given),54.4%,44.5%,32.9%,85.2%,87.4%,54.2%,47.3%,63%,92.6%,14.7%
CCCCOc1ccc(/C=N/Nc2cc(C)nc3ccc(Br)cc23)cc1,74.9%,90.2%,76.9%,82.5%,-34.6% (active),68%,76.9%,34.5%,-83.7% (active),-58.5% (active)
O=C(C1CCC1)N1N=C(c2ccc(-n3ccc(C(F)(F)F)n3)cc2)CC1c1ccc[nH]1 (stereo not given),101%,107%,90.1%,108%,101%,130%,84.7%,89.3%,95.8%,113%
O=C(N/N=C/c1ccc(Oc2ccccc2)cc1)c1cnn2c1NC(c1ccccc1)C2 (stereo not given),61.2%,89.2%,32.2%,33.6%,1.16% (active),74.2%,51.3%,8.65% (active),41%,51.6%
CCN(CC)CCn1c(=O)c2cc(OC)c(OC)cc2c2ccc3cc4c(cc3c21)OCO4,19.5%,1.83% (active),41%,21.9%,6.21% (active),52.6%,34.9%,39.4%,11.4%,30.2%
N#CC1=C(/N=C/c2ccccc2)Oc2c(ccc3ccccc23)C1c1ccc([N+](=O)[O-])cc1 (stereo not given),80.2%,65.3%,93.8%,89.1%,95.2%,88.5%,86.2%,101%,102%,109%
COc1ccc2c(c1)C(=O)CC(c1ccccc1OC)O2 (stereo not given),86.9%,93.8%,104%,92.6%,100%,94.3%,93%,96%,104%,109%
Cc1nn(-c2ccccc2)c(Cl)c1/C=C/C(=O)c1ccc(F)cc1,94.6%,85.8%,91.2%,89.5%,98%,88.1%,69.4%,83.8%,12.6%,105%
